The text below walks through data of PubChem BioAssay.

In assay [1] the test system is Human papillomavirus type 1a protein E7 (residues 44-93). Briefly: HPV1a E7 fragment binders on microarrays, primary screen, biochemical, small-molecule microarray, residues 44-93, 635 nm fluorescence (AID 1108).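 Note: E7 fragment applied at 1 µg/mL in TBST for 1 h at 4 C; score combines spot fluorescence with its signal to noise ratio.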 Conditions: small-molecule microarray binding, fluorescence 635 nm; higher = more signal.
The nature of assay [2]: modulators of HCV replicon luciferase signal, primary screen, HCV replication inhibitor project, Huh7 cells, luciferase reporter (AID 1109).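 Note: huh7 hepatoma cells harbouring a luciferase neomycin HCV replicon reporter; luciferase luminescence as measure of HCV replicon replication; test concentration not given here.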 The note with it: 48 h, higher = more signal. For orientation: Replicon systems follow genome replication, usually without infectious particles.
The target in assay [3] is Left-right determination factor 2 (Homo sapiens) (UniProt O00292). Briefly: LEFTY2 binders on small-molecule microarrays, primary screen, biochemical, small-molecule microarray, 635 nm fluorescence scan (AID 1110). Conditions: LEFTY2 binding, higher = more signal.
Assay [4] concerns the target Calmodulin-1 (Homo sapiens) (UniProt P0DP23). The assay is described as follows: CALM1 binders on microarrays, EGTA buffer, profiling panel, biochemical, small-molecule microarray, Cy5-labelled CALM1 (AID 1111).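 Note: labelled calmodulin applied in Tris saline Tween buffer holding calcium plus EGTA and DTT.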 Conditions: Cy5-CALM1 binding fluorescence, higher = more signal.
The target is the same in assay [5]. The assay is described as follows: calcium-bound CALM1 binders on microarrays, profiling panel, artefact control for SMM control-protein annotation, biochemical, small-molecule microarray, Cy5-labelled CALM1, plus calcium (AID 1112).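 Note: score merges spot fluorescence with signal to noise from triplicate slides.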 Conditions: Cy5-CALM1 binding fluorescence, higher = more signal.
The nature of assay [6]: small-molecule microarray binders of probe aWnt5a, primary screen, biochemical, biotinylated probe, 635/667 nm fluorescence (AID 1113).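 Note: score merges 667 nm fluorescence intensity with signal-to-noise per printed feature.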 Conditions: higher = more signal.
Assay [7] in a line: small-molecule microarray binders of probe aShh, primary screen, biochemical, biotinylated probe, 635/667 nm fluorescence (AID 1114).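 Note: probe is biotin-labelled aShh protein from a stem cell growth factor screen; measures binding of labelled protein to compounds printed on the slide; score merges feature fluorescence at 667 nm with signal-to-noise.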 Conditions: higher = more signal.
A short description of assay [8]: small-molecule microarray binders of probe aNog, primary screen, biochemical, biotinylated probe, 635/667 nm fluorescence (AID 1115).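 Note: probe is biotinylated aNog protein used at 0.15 µg/mL for 1 h at 4 C; z-score combines 667 nm fluorescence of each spot with its signal to noise.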 The note with it: higher = more signal.
Assay [9] has as its target Torsin-1A-interacting protein 1 (Homo sapiens) (UniProt Q5JTV8). Briefly: LAP1 binders from COS7 cell lysate, primary screen, small-molecule microarray, 635/667 nm fluorescence (AID 1116). The note with it: COS7-hLAP1 lysate binding, 635 nm fluorescence, higher = more signal.
Assay [10] addresses Alpha-bungarotoxin (Bungarus multicinctus) (UniProt P60615). The assay is described as follows: alpha-bungarotoxin binders on microarray, profiling panel, artefact control for SMM control protein annotation, biochemical, small-molecule microarray, Alexa647 label, 635/667 nm fluorescence (AID 1117). Conditions: alpha-BTX-A647 binding fluorescence, higher = more signal.

Chain of Alpha-bungarotoxin (Bungarus multicinctus) (P60615 whole entry, looked up): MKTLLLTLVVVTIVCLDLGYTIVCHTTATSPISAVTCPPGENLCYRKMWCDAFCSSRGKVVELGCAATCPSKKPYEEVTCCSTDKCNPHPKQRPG
Chain of Torsin-1A-interacting protein 1 (Homo sapiens) (Q5JTV8 whole entry, looked up): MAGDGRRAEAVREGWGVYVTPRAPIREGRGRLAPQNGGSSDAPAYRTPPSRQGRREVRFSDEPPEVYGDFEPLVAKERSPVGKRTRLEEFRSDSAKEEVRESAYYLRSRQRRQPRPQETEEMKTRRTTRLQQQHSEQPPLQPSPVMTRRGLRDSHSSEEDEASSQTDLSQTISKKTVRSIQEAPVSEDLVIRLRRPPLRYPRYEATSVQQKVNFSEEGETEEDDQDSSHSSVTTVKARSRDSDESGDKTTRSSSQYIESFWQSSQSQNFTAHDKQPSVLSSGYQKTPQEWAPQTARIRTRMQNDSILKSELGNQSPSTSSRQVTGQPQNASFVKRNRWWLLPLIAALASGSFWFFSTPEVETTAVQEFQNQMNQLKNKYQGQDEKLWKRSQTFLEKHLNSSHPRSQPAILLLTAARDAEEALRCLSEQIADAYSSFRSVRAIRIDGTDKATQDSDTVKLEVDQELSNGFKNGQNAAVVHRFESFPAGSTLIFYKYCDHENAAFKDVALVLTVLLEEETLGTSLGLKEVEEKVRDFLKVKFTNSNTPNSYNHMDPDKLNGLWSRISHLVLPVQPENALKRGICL
Chain of Left-right determination factor 2 (Homo sapiens) (O00292 whole entry, looked up): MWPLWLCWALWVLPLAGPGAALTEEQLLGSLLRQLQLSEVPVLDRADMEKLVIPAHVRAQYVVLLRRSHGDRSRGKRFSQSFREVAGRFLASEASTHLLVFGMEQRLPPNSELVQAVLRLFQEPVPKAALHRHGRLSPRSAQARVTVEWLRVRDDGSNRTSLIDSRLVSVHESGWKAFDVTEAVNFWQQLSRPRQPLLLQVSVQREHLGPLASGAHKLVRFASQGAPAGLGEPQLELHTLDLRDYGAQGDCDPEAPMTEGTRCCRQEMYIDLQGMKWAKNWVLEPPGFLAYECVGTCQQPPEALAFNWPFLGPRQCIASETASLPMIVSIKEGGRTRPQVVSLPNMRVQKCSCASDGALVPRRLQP

Turning to `NC(=O)NCC#Cc1ccc2c(c1)[C@]1(C(=O)N2)[C@H](C(=O)N2CCN(c3ncccn3)CC2)[C@H]2C(=O)O[C@H](c3ccccc3)[C@H](c3ccccc3)N2[C@@H]1c1ccc(O)cc1`, the composite z-score was 1.23 in assay [1]; 0.728 in assay [3]; 0.313 in assay [4]; -0.156 in assay [5]; 0.108 in assay [6]; 0.296 in [7]. Besides, the composite z-score was -0.524 in assay [8], 0.498 in [9] and 0.677 in assay [10]. In assay [2], this compound came in with a z-score of -0.437.

Consider `CCOC(=O)C[C@H]1[C@H](OC(=O)c2cc3ccccc3oc2=O)[C@@H](NC(=O)c2ccccc2)c2cc(OCCCO)ccc2N1C(=O)c1ccccc1`, for which the composite z-score in assay [1] is 0.119; in assay [3] it was 0.535; in assay [4] it was -0.0848; in [5], -0.782; in assay [6], -0.0718; in assay [7], 0.0121. For the same compound, the composite z-score in [8] was -0.108; in assay [9], 0.203; in assay [10], 0.139. In assay [2], this compound yielded a z-score of -0.148.

Turning to `C=CCOC(=O)[C@@]1(Cc2ccccc2)C[C@H]2CO[C@H](c3ccc(OC)cc3)N2C1=O`, the composite z-score in assay [1] was 0.206; in assay [3] it was 0.283; in assay [4] it was -0.388; in assay [5], -0.659; in [6], -0.0846; in [7], -0.0035. Moreover, the composite z-score is -0.118 in assay [8], 0.574 in assay [9] and 0.352 in assay [10]. In assay [2], this compound had a z-score of -0.938.

For the compound `Cc1ccc(N2C(=O)c3ccccc3[C@@H](C(=O)NCCCN(C)C)[C@@H]2c2ccc(CO)cc2)nc1`, the composite z-score in [1] is -0.48; in assay [3], -0.14; in assay [4], -0.571; in [5], -0.382; in assay [6], -0.22; in assay [7], -0.452. Besides, the results for the composite z-score in [8], in [9] and in assay [10] were -0.577, 1.29 and 0.14, respectively. Further, the z-score in assay [2] came out at 0.234.

For the compound `CN1C2C=C(CCCO)C(C3C(=O)N(C(N)=O)C(=O)C32)C1C1CC1` (stereo not given), the composite z-score in [1] was -0.071; in [3], -0.645; in assay [4], -0.495; in assay [5], -0.458; in [6] it was -0.0462; in [7], 0.0062. Besides, the composite z-score in assay [8] was -0.102; in assay [9], 0.474; in assay [10], 0.0218. The same compound displayed a z-score in [2] of -0.225.

`COCCCNC(=O)[C@@]1(CCC(=O)OC(C)(C)C)N=C(c2ccc(OCCCO)cc2)O[C@H]1c1ccccc1N=[N+]=[N-]`: the composite z-score in assay [1] was 0.515; in assay [3], 0.473; in assay [4], 2.01; in [5] it was 0.807; in assay [6] it was 0.302; in assay [7], 0.0326. Further, the composite z-score is -0.261 in assay [8], 2.32 in [9] and 1.71 in assay [10]. In assay [2], this compound yielded a z-score of 1.46.

Turning to `C=C(COC)/C(=C/C[C@H](OC(=O)c1ccncc1)c1ccc(CO)o1)c1cnc2ccccc2c1`, the composite z-score is 1.38 in [1]; 0.321 in assay [3]; -0.0747 in assay [4]; -0.91 in [5]; -0.0758 in assay [6]; 0.337 in assay [7]. In addition, the composite z-score in assay [8] was -0.12; in assay [9] it was 0.865; in assay [10] it was 1.91. Also, the z-score in assay [2] was -0.403.

Consider `CCCCC(CC)C(O)C1C=CC2C(=O)N(c3ccccc3)C(=O)C2N1Nc1ccccc1F` (stereo not given), for which the composite z-score in assay [1] was 1.41; in assay [3], -0.285; in assay [4], 0.0117; in assay [5], -0.264; in assay [6], 0.0768; in assay [7], 0.341. For the same compound, the composite z-score in assay [8] was 1.1; in assay [9] it was 0.928; in assay [10], -0.176. In assay [2], the z-score is -0.508.

With `COCCOC(=O)N1C(=O)[C@@]2(c3cc(C#CCNC(N)=O)ccc31)[C@H](C(N)=O)[C@H]1C(=O)O[C@H](c3ccccc3)[C@H](c3ccccc3)N1[C@@H]2c1ccccc1OCCO`, the composite z-score in assay [1] is 0.989; in [3], 0.467; in assay [4], 0.318; in [5], -0.304; in [6], -0.129; in assay [7] it was -0.0977. Moreover, the composite z-score in assay [8] was -0.288; in assay [9], 1.26; in assay [10] it was 1.06. In addition, the z-score in [2] was -0.814.

For `COc1cccc(C)c1NC(=O)O[C@H]1[C@H](OC(=O)Nc2ccc3c(c2)OCO3)[C@@H](OC(=O)Nc2ccc3c(c2)OCO3)[C@@H](OC)O[C@@H]1CO`, the composite z-score in assay [1] is 1.42; in assay [3], 0.794; in [4], 0.108; in assay [5] it was -1.04; in [6] it was 0.0973; in assay [7] it was 0.149. In addition, the composite z-score in assay [8] was -0.0899; in [9], 1.5; in [10], 0.869. Moreover, the z-score in [2] is 0.658.

As to `CO[C@H]1O[C@H](CO)[C@@H](OC(=O)Nc2ccc(Br)cc2)[C@@H]2OC(=O)[C@@H](Cc3ccccc3)C/C=C/C[C@H](Cc3ccccc3)C(=O)O[C@@H]12`, the composite z-score in assay [1] came out at 0.816; in [3], 0.142; in assay [4], 0.534; in assay [5], 0.149; in [6] it was 0.218; in assay [7], 0.0483. For the same compound, the composite z-score in assay [8] was determined as 1.04; in assay [9] it was 0.325; in assay [10], 0.804. In assay [2], this compound gave a z-score of -3.75.

With `CC(C)NC(=O)[C@@]1(c2ccc([N+](=O)[O-])cc2)CC(=O)N(C2CCCCC2)[C@@H]1c1ccc(CO)cc1`, the composite z-score in [1] was 1.46; in assay [3], -0.016; in [4] it was -0.0034; in assay [5], -0.0027; in assay [6], 0.0115; in assay [7], -0.553. The figures for the composite z-score in [8], in assay [9] and in [10] were 0.275, 2.08 and 0.621, respectively. In assay [2], this compound showed a z-score of -0.778.

As to `O=C(c1ccccc1)N1C(=O)[C@]2(Cc3ccccc31)N=C(c1ccc(OCCCO)cc1)O[C@@H]2c1ccccc1`, the composite z-score was 1.44 in [1]; 0.148 in assay [3]; 1.43 in assay [4]; -0.165 in assay [5]; -0.0758 in assay [6]; 0.108 in assay [7]. Further, the composite z-score was -0.535 in [8], 0.688 in assay [9] and 1.46 in assay [10]. In addition, the z-score in [2] was -2.94.

As to `C#CCN(Cc1ccccc1Br)[C@H](/C=C/c1ccccc1)[C@@H](O)Cc1ccccc1`, the composite z-score was 0.169 in [1]; -0.81 in [3]; -1.03 in assay [4]; 0.41 in assay [5]; -0.128 in assay [6]; -0.124 in assay [7]. Besides, the composite z-score in [8] was 0.0108; in assay [9], -0.354; in assay [10] it was 0.192. For the same compound, the z-score in [2] is -1.42.

Take `CN(C)CCCCCCNC(=O)[C@@H]1C[C@@H]2C(=O)N3CCC[C@H]3C(=O)N2[C@@H]1c1cccc(OCCO)c1`: the composite z-score in assay [1] was 0.35; in [3] it was 0.944; in assay [4], -0.215; in [5], -1.74; in assay [6] it was 0.0566; in assay [7], 0.176. The figures for the composite z-score in [8], in [9] and in assay [10] were 0.822, 2.07 and 1.79, respectively. The z-score in assay [2] was determined as 0.857.

As for `COCCCNC(=O)[C@@]1(Sc2ccc(C)cc2)CC(=O)N(C2Cc3ccccc3C2)[C@@H]1c1ccc(CO)cc1`, the composite z-score in assay [1] is 0.52; in [3], -1.15; in [4], -0.176; in assay [5], -0.0232; in assay [6], -0.227; in [7], -0.2. Moreover, the figures for the composite z-score in assay [8], in assay [9] and in assay [10] were 0.551, 0.423 and -0.715, respectively. In assay [2], this compound displayed a z-score of -0.849.

In the case of `COC(=O)c1c(CC[C@@H](CO)NC(=O)N2CCC[C@H]2Cn2cc(C3(O)CCCCC3)nn2)oc(C(C)=O)c1C(=O)OC`, the composite z-score was 1.33 in assay [1]; 0.562 in assay [3]; 0.624 in assay [4]; -0.712 in assay [5]; -0.275 in [6]; -0.0709 in assay [7]. In addition, the composite z-score came out at 0.189 in assay [8], 0.416 in assay [9] and 0.966 in assay [10]. The compound further came in with a z-score in assay [2] of -0.172.

As for `[N-]=[N+]=Nc1ccccc1[C@@H]1OC(c2ccc(OCCCO)cc2)=N[C@]1(Cc1ccccc1)C(=O)N1CCCCC1`, the composite z-score is 1.46 in assay [1]; 0.0418 in [3]; 1.43 in assay [4]; 0.748 in assay [5]; 0.0484 in assay [6]; 0.337 in assay [7]. Besides, the composite z-score in assay [8] was found to be 1.37; in assay [9], 1.57; in [10] it was 1.25. This compound also registered a z-score in assay [2] of -2.57.
